Screens deposited in PubChem by National Center for Advancing Translational Sciences (NCATS).
Sampled rows, rich in hits. Any-hit rate of the full collection: about 19%.
TGFb SMAD3 inh: qHTS for Inhibitors of TGF-b | HepG2 CAGA-GFP TGF-b/SMAD3 reporter, GFP fluorescence, 18 h; TGF-beta stimulated, 500 pg/mL final | AID 588855, 2011 | Potency, µM (top dose mostly 46.1 µM), for inactives: at the highest dose activity, negative = inhibition, most hits filed as inhibitors | hit rate 1.2% among 410,000; note: potency is the fitted concentration of half-maximal effect; % is set by controls: 0 for no effect and ±100 for the full control effect; nearly all actives have a fitted effect of over 65% in size
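HEPG2 CAGA-GFP, 1000 cells/well; 2 h settle, 37 C; cpd via pin tool; TGF-b 500 pg/mL final; 18 h, 37 C; GFP imaging ex488/em500-530; %Activity normalised to -TGF-b and +DMSO controls; CRC fit, curve class.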
TDP1 cell noCPT: qHTS for Inhibitors of human tyrosyl-DNA phosphodiesterase 1 (TDP1): qHTS in cells in absence of CPT | DT40 Tdp1-/- hTDP1 cells, no CPT, ATP luminescence, 48 h | Potency, µM (highest dose often 46.2 µM), for the others: top-dose activity change, negative = growth inhibition, usual class: inhibitors | hit rate 15% among 420,000 | AID 686978, 2013; note: potency is the fitted concentration of half-maximal effect; % is set by controls: 0 for no effect and ±100 for the full control effect; nearly all actives have a fitted effect of over 55% in size
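Compound effects on proliferation are scored in DT40 Tdp1-/-;hTDP1 cells in the absence of CPT. ATP levels (CellTiter-Glo luminescence) are recorded after a ≥48 hr, 37 °C incubation.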
HepG2 tox: qHTS for Inhibitors of TGF-b: Cytotox Counterscreen | HepG2 CAGA-GFP viability, ATP luminescence, 18 h | Potency, µM (top dose mostly 46.1 µM), inactives show top-dose activity change, negative = cytotoxicity, actives largely listed as cytotoxic | hit rate 0.76% among 410,000; note: potency is the fitted concentration of half-maximal effect
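HepG2 CAGA-GFP cells (1000/well, DMEM with 1% FBS) received compound, then TGF-beta at 500 pg/mL final, and were incubated 18 hours at 37 degrees C. Viability was read by CellTiter-Glo luminescence. Media-only wells were set as complete cell-killing and DMSO as no toxicity.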
TDP1 inh: qHTS Assay for Inhibitors of Tyrosyl-DNA Phosphodiesterase (TDP1); Tyrosyl-DNA phosphodiesterase 1 (Homo sapiens), Q9NUW8; recombinant TDP1, AlphaScreen DNA substrate cleavage; Potency, µM (doses to about 130 µM), inactives show at the top dose activity change, negative = inhibition, hits mostly inhibitors; hit rate 0.28% among 350,000; AID 485290, 2010; note: potency is the fitted concentration of half-maximal effect; % is set by controls: 0 for no effect and ±100 for the full control effect; nearly all actives have a fitted effect of over 40% in size
Target sequence (Q9NUW8 whole entry, looked up): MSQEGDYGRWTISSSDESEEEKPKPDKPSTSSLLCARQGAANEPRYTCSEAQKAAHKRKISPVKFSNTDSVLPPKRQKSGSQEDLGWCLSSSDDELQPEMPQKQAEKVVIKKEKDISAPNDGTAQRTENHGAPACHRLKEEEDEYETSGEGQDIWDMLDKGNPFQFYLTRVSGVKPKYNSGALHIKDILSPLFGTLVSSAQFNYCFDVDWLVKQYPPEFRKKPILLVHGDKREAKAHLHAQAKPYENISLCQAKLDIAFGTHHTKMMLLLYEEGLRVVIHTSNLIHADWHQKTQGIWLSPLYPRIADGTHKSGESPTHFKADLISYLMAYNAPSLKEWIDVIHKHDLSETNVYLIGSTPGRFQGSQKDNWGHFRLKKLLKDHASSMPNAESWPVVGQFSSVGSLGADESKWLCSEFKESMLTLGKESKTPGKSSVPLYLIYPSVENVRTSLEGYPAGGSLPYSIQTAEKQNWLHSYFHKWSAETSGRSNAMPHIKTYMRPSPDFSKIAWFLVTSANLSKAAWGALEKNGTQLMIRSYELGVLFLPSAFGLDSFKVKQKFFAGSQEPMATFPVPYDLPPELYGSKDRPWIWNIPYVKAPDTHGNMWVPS
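Steps: enzyme plus compound, 15 min RT; add biotin/phosphotyrosine-FITC oligonucleotide (15 nM final), react 5 min; add donor/acceptor beads (10 ug/ml final), 10 min; read AlphaScreen. Tdp1 at 1 nM final.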
IL1B secr inh: qHTS for Inhibitors of Inflammasome Signaling: IL-1-beta AlphaLISA Primary Screen. THP-1 LPS/ATP IL-1B secretion, AlphaLISA, 16 h; active compounds read low. activity change, % at 57.5 µM. hit rate 4.7% among 360,000; in the data active = activity change below about -50%; inconclusive = mostly about -30% to -49%; note: % is set by controls: 0 for no effect and ±100 for the full control effect
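Secreted IL-1B measured by AlphaLISA bead assay after 16 h compound exposure of THP-1 cells; compounds (final up to 57.5 uM) added 1 h before LPS (250 ng/mL) and ATP (1.25 mM) stimulation; lower signal means less secretion.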
DT40 TDP1 CPT: qHTS for Inhibitors of human tyrosyl-DNA phosphodiesterase 1 (TDP1): qHTS in cells in presence of CPT. Potency, µM (titrated, usually from 46.2 µM), without a hit: at the highest dose activity change, negative = growth inhibition, usual class: inhibitors. chicken DT40 Tdp1-/-;hTDP1 cells + 20 nM CPT, ATP luminescence, 48 h. hit rate 12% among 420,000; note: potency is the fitted concentration of half-maximal effect; % is set by controls: 0 for no effect and ±100 for the full control effect; nearly all actives have a fitted effect of over 55% in size
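Cell growth measured by CellTiter-Glo luminescence after a minimum 48 h, 37 C compound exposure with 20 nM CPT in Tdp1-knockout DT40 cells stably expressing hTDP1, seeded 400/well; qHTS titration format.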
* = called active by the depositor; u = inconclusive; x = no result given; ! = not confirmed by another sample; [ ] = dose if it differs, or a comment. Unless noted, calls come from the whole dose curve; as a rule, active = well fitted curve in the direction sought with a large enough effect; inconclusive = small, poorly fitted or top-dose-only effect, or another doubt; inactive = no such curve, though single readings can be large; an effect the other way counts as inactive or inconclusive.

SMILES	TGFb SMAD3 inh	TDP1 cell noCPT	HepG2 tox	TDP1 inh	IL1B secr inh	DT40 TDP1 CPT
CCOC(=O)c1c(C)c(-c2ccccc2)n(CC(=O)NCCC(C)C)c1C	-9%	10µM*	1%	0%	9	u
CSc1cccc(CN2CCC(Oc3cccc(C(=O)N4CCCC4)c3)CC2)c1	-16%	u	-23%	4%[56.1 µM]	u	u
Fc1ccc(-c2csc3ncnc(N4CCN(Cc5ccccc5)CC4)c23)cc1	-3%	15µM*	9%	2%	9	21µM*
COc1ccc(CCNC(=O)Cc2ccc(OCc3ccccc3)c(OC)c2[N+](=O)[O-])cc1OCc1ccccc1	-3%	8.2µM*	0%	-2%	30	23µM*
CCO[C@H]1OC(C(=O)NC2CC2)=C[C@@H](C2CCCCC2)[C@@H]1CCCO	u	23µM*	-25%	-1%	8	21µM*
Cc1nnc(NC(=O)c2ccc3ccccc3c2)o1	0%	u	-14%	4%	-57*	u
Cc1cccc(NC(=O)c2sc3nc4c(cc3c2N)CCCCCC4)c1C	u	0.65µM*	-18%	x	x	1.5µM*
CC(=O)Nc1cccc(-c2ccnc3c2CC(C)(C(=O)Nc2cccnc2)O3)c1 (configuration not stated)	5%	-29%	-17%	x	28	-28%
COc1cc(O)c(C(CCN2CCOCC2)c2ccc(N(C)C)cc2)c(OC)c1 (configuration not stated)	-12%	u	7%	21%	-13	15µM*
COC(=O)C1C(O)CC[C@@H]2CN3CCc4c([nH]c5ccccc45)C3C[C@@H]12 (some centres not stated)	x	0%	x	-5%[56.1 µM]	x	13%
CC(C)(C)OC(=O)N1CCCN(C(c2cc3ccccc3o2)c2nnnn2C(C)(C)C)CC1 (configuration not stated)	x	u	x	x	-5	u
CN(C)C(=O)c1ccc(SC(=S)NCc2ccccc2)cc1	u	5.8µM*	-39%	x	u	5.8µM*
COc1ccc(N=Cc2nc(-c3ccccc3)oc2OC(=O)c2ccccc2)cc1	-25%	23µM*	-28%	3%	0	21µM*
O=Cc1c(-c2ccccc2)cc2oc3ccccc3cc1-2	-5%	13µM*	-14%	x	4	u
Cc1cccc(S(=O)(=O)Nc2ccc(-c3cn4ccccc4n3)cc2)c1	-1%	-27%	4%	-4%	-17	-3%
COc1ccc(NC(=O)NC2(C(=O)N3CCCCC3)CCCCC2)cc1	1%	u	-3%	12%	23	u
COc1ccc(-n2cc(CN(C)C(C)c3ccncn3)c(-c3cccc(F)c3)n2)cc1 (configuration not stated)	-14%	u	0%	0%	-51*	u
COc1ccc(-c2nc3cnc(N4CCOCC4)nc3n(Cc3cccc(OC)c3)c2=O)cc1	x	-19%	x	x	x	10%
COC(=O)N1C/C=C\C(c2ccc(OC)cc2)N(Cc2ccc(F)cc2)C(=O)C1 (configuration not stated)	-12%	-8%	1%	3%	-6	-19%
COc1ccc(NC(=O)[C@H](C)NC(=O)[C@@H]2Cc3ccccc3CN2C(=O)OC(C)(C)C)cc1	-10%	u	-22%	1%	9	-11%
COc1ccccc1N1CCN(C(=O)C2CCCCN2S(=O)(=O)c2ccc(C)cc2)CC1 (configuration not stated)	-25%	u	-33%	x	-4	18µM*
Cc1ccc(C(C)C)c(OCCCN2CCc3ccccc3C2)c1	u	u	-47%	x	26	u
